# Active and inactive are the calls of the source. The calls were made as follows: active = hit-call score of the fitted dose curve at least 0.9, where 1 is the maximum; inactive = score below 0.9.
# Read-out: Cyclin D1 (CCND1), CCND1 (gene 595)
# Test: LTEA_HepaRG_CCND1: Life Technologies and Expression Analysis (LTEA) Assay for Cyclin D1 (CCND1) using HepaRG (AID 2283451);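 as to AC50: TaqMan qRT-PCR transcript level normalised to ACTB GAPDH and POLR2A housekeeping genes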
# Details: mRNA level, 48 h; actives raise or lower the signal
# Protocol: LTEA_HepaRG is a cell based, multiplexed-readout assay that uses HepaRG, a human liver cell line, with measurements taken at 48 hours after chemical dosing on a 96-well plate.LTEA_HepaRG_CCND1 is one of 102 assay component(s) measured in the LTEA HepaRG cell culture assay. It is a marker of Cell proliferation, survival, death.Data from the assay component LTEA_HepaRG_CCND1 was analyzed into 1 endpoint. This assay endpoint, LTEA_HepaRG_CCND1, was analyzed with bidirectional fitting relative to DMSO as the negative control and baseline of activity. Using a type of inducible reporter, measures of mRNA induction for gain or loss-of-signal activity can be used to understand regulation of transcription factor activity. To generalize the intended target to other relatable targets, this assay endpoint is annotated to the cell cycle intended target family, where the subfamily is Cell proliferation, survival, death.
# A total of 1060 chemcials from the ToxCast library were tested in eight-point concentration-response experiments. Cell culture and cytotoxicity assays were conducted at Thermo Fisher Scientific's Custom Services facility (Madison, WI). A single lot of human HepaRG cells (Thermo Fisher Scientific, Frederick, MD) was used for the cell culture experiments. 96-well format collagen type I coated plates of human HepaRG cells were prepared using established methods. Briefly, cryopreserved HepaRG cells were thawed, plated at a density of approximately 100,000 cells/well in HepaRG Thaw, Plate, and General Purpose media (HPRG770, Thermo Fisher Scientific), and incubated for 48 hours. 0.5% DMSO was selected as vehicle control to balance the requisite need of DMSO in HepaRG cultures to maintain differentiation (for example, baseline metabolism, proportions of hepatocytes vs. cholangiocytes), while enabling further hepatic receptor pathway activation (for example, PXR and CAR) in response to chemical exposure. 48 hours after plating, the culture medium was replaced with HepaRG Serum-Free Incudtion Media. Cells were exposed to each test chemical in duplicate and maintained in CO2 incubators for another 48 hours. Chemical plates were thawed to room temperature and 200x concentrations of treatment groups were prepared. 8-point conentration-reponse curves were made with the highest exposure at 100 uM, followed by half-log dilutions, all in 0.5% DMSO. Each test plate contained variouse controls, induction positive controls (1mM phenobarbital), cytotoxicity positive controls ([…] aflatoxin B1), vehicle controls (0.5% DMSO), and total lysis controls (0.5% DMSO). Cell morphology images were taken using an Essen IncuCyte FLR automated microscope, with six 96-well plates imaged in about 24 minutes. Images were captured and exported and JPEG files. Spent culture media was transfered to black-well plates for the LDH assay, and remaining media was sorted at -80 C for later use. Cells were treated with RLT buffer and frozen until shipped for gene expression analysis. Total RNA was isolated from the cell suspension in 75 uL of Buffer RLT (Qiagen, Germantown, MD 20874) by Quintiles/Expression Analysis (Durham, NC) using a custom isolation procedure. Total RNA from each plate well was transferred to a preamplification plate. Fluidigm's 96.96 Dynamic ArrayTM (Fluidigm, Amsterdam, the Netherlands) technology was used for gene expression analyses by quantitative reverse transcription polymerase chain reaction (qRT-PCR, performed by Quintiles/Expression Analysis, Durham, NC)89. Standard TaqManTM Assays (Applied Biosystems/ThermoFisher Scientific, Foster City, CA) were used to assess the expression of 93 genes selected based on their selectivity and sensitivity to important hepatic receptors known to be modulated by environmental chemicals; importance in human hepatocyte functionality; and hepatotoxicity. […]
SMILES,outcome,AC50
OCC(CO)(CBr)CBr,inactive,–
O=C(CCCN1CCC(O)(c2ccc(Cl)cc2)CC1)c1ccc(F)cc1,inactive,–
CN(Cc1cnc2nc(N)nc(N)c2n1)c1ccc(C(=O)N[C@@H](CCC(=O)O)C(=O)O)cc1,inactive,–
O=C1NS(=O)(=O)c2ccccc21,inactive,–
N=C(N)c1ccc(OCCCCCOc2ccc(C(=N)N)cc2)cc1,inactive,–
O=C(c1ccccc1)c1ccccc1,inactive,–
CCCCc1oc2ccccc2c1C(=O)c1cc(I)c(OCCN(CC)CC)c(I)c1,inactive,–
CN(C)CCOC(c1ccccc1)c1ccccc1,inactive,–
Cc1[nH]nc2c1N=C(c1ccccc1Cl)c1cc([N+](=O)[O-])ccc1N2,–,1.22 µM (active)
CCCCCCCCCCCCOS(=O)(=O)O,inactive,–
CS(=O)(=O)c1ccc([C@@H](CC2CCCC2)C(=O)Nc2cnccn2)cc1Cl,inactive,–
CCCCC(CC)C(=O)O (stereo unspecified),inactive,–
CCCCC=O,inactive,–
CCC(C)c1ccccc1O (stereo unspecified),inactive,–
CC(=O)Nc1ccc(O)cc1,inactive,–
CCCCCCCCCCCCCCC,inactive,–

# Source: PubChem BioAssay (EPA / NIEHS)
